Results as given in the supplement of paper PMC11732987, “Enantioselective OTUD7B fragment discovery through chemoproteomics screening and high-throughput optimisation” (Communications Chemistry, 2025).

Columns and labels:
Assay in all cases: log2 ratio of Biotin-Ahx-Ub-VS probe labelling (fragment/DMSO); higher = less target engagement (more negative = stronger competition), active = hit call of the paper (q ≤ 0.05, log2 ratio ≤ -1)
Details in all cases: compound concentration: 200 uM; treatment time: 3 h
USP42 = biological target: T1, USP42 (UniProt Q9H9J4)
T1 sequence (whole entry): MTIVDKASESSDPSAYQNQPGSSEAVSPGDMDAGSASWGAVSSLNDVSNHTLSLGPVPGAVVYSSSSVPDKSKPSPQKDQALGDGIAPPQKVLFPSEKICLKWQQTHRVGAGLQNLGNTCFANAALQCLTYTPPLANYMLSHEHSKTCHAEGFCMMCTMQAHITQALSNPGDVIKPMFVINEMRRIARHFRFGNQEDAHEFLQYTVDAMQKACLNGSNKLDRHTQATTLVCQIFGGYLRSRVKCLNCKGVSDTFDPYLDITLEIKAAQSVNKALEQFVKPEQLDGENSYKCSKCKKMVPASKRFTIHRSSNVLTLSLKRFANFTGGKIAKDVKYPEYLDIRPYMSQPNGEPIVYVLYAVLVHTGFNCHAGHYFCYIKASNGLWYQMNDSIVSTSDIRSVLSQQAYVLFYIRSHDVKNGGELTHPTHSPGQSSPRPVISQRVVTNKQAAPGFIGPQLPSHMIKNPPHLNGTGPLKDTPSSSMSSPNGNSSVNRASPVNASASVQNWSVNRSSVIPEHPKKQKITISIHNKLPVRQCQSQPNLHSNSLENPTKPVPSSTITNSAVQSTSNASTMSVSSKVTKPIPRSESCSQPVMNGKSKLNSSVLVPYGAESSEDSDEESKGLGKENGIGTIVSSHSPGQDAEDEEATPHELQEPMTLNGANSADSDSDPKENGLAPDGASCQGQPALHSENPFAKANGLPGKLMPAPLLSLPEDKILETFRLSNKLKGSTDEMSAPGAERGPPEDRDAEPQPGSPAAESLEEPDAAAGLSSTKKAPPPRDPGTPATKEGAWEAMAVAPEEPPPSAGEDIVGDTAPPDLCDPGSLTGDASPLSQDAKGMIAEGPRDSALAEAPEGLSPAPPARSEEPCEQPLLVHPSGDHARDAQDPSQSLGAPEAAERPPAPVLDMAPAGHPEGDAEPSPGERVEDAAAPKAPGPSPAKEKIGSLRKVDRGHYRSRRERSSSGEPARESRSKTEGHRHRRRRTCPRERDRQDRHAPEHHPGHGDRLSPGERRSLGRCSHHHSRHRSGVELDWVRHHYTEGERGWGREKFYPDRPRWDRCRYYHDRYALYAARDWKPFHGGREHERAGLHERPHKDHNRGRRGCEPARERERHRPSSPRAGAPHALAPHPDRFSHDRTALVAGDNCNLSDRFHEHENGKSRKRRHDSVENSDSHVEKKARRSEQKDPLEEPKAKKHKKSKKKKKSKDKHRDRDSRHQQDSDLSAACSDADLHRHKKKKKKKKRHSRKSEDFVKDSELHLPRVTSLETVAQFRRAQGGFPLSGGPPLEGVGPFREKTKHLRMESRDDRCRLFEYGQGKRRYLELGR
Procedure, shortened: (§1)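 Labelling with Biotin-Ahx-Ub-VS (0.5 µM final, 1 h) followed a 3 h triplicate treatment of HEK293T lysate (495 µg per sample, Tris/CHAPS/IGEPAL buffer with protease inhibitors) with fragment at 200 µM or vehicle. Labelled DUBs were NeutrAvidin-enriched, digested with LysC and trypsin, and run by diaPASEF LC-MS/MS. The values, average log2 fragment/vehicle ratios by unpaired t-test, come from global-median-normalised Spectronaut label-free quantities. Proteins with ≥2 unique peptides were used.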

USP46 = USP46 (UniProt P62068)
Chain of USP46 (P62068 whole entry): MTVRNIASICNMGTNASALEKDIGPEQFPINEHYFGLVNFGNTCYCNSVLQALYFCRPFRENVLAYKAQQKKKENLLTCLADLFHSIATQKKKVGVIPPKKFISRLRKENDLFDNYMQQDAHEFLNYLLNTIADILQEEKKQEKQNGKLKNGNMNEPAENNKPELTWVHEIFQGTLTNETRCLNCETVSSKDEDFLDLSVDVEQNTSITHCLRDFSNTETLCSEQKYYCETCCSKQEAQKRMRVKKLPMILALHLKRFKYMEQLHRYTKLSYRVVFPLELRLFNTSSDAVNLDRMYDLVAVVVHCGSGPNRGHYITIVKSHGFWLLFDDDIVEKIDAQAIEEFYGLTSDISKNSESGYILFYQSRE
Procedure, shortened: as §1

USP47 = biological target: T2, USP47 (UniProt Q96K76)
T2 sequence (whole entry): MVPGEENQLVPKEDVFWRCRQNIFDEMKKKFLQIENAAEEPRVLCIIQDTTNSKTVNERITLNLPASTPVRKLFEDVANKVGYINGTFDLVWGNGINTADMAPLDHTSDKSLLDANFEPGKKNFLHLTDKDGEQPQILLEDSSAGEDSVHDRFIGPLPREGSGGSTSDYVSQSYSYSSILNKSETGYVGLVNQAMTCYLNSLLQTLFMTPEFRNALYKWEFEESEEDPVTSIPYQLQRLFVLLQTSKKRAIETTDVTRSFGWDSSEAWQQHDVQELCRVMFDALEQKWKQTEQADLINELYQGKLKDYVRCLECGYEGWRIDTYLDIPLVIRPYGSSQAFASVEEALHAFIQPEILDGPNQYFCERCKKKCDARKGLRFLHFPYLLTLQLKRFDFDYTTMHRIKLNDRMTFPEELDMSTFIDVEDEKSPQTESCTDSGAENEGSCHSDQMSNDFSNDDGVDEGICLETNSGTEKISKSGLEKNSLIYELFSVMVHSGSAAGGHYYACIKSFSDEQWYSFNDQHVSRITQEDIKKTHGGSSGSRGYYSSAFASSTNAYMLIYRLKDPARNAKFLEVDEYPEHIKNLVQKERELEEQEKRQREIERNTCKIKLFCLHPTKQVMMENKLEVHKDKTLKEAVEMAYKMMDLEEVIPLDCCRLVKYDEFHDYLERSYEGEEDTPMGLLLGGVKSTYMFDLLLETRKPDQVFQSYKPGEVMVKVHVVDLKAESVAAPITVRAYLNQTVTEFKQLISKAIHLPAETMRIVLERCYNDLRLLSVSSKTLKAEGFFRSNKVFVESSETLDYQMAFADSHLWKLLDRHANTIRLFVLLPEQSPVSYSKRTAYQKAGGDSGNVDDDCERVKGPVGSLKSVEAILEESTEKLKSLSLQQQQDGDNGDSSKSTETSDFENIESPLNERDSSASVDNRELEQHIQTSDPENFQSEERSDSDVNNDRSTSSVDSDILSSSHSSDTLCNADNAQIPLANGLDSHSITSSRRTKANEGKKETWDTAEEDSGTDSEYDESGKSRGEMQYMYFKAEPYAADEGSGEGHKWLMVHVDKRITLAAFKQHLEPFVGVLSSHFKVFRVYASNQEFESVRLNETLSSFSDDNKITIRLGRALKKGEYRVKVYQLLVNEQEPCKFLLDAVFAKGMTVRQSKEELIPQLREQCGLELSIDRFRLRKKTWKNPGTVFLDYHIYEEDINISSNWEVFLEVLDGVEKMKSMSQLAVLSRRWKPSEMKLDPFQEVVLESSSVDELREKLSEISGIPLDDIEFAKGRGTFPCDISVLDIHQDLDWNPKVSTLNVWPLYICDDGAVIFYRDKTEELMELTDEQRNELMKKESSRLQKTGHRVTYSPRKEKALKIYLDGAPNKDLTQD
Procedure, shortened: as §1

USP48 = biological target: T3, USP48 (UniProt Q86UV5)
T3 sequence (whole entry): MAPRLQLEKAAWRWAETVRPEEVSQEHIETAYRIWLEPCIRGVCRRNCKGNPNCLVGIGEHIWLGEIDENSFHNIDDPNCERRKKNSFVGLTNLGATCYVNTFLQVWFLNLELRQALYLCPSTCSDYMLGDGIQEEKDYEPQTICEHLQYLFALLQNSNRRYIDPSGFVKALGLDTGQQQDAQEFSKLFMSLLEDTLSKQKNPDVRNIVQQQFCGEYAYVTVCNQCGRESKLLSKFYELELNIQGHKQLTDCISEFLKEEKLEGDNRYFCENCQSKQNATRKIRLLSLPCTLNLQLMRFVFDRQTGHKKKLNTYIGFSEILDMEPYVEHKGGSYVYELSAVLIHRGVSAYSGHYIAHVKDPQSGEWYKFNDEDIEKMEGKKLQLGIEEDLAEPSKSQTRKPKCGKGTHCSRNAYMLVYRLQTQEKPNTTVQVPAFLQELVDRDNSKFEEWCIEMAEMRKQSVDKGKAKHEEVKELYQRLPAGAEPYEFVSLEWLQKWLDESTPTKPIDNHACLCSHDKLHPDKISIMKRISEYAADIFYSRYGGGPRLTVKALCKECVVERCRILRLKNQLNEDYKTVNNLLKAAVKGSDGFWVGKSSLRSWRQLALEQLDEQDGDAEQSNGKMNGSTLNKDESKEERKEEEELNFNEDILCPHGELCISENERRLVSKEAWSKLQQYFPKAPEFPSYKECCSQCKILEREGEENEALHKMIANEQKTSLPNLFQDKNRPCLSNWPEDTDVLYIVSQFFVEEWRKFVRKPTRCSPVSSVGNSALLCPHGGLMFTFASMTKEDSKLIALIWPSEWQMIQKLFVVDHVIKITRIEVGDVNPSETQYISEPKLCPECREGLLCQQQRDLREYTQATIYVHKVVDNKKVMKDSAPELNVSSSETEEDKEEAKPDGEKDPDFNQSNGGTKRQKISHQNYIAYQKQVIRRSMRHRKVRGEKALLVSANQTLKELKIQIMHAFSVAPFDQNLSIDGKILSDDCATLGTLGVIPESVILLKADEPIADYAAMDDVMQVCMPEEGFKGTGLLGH
Procedure, shortened: as §1

USP5 = biological target: T4, USP5 (UniProt P45974)
T4 sequence (whole entry): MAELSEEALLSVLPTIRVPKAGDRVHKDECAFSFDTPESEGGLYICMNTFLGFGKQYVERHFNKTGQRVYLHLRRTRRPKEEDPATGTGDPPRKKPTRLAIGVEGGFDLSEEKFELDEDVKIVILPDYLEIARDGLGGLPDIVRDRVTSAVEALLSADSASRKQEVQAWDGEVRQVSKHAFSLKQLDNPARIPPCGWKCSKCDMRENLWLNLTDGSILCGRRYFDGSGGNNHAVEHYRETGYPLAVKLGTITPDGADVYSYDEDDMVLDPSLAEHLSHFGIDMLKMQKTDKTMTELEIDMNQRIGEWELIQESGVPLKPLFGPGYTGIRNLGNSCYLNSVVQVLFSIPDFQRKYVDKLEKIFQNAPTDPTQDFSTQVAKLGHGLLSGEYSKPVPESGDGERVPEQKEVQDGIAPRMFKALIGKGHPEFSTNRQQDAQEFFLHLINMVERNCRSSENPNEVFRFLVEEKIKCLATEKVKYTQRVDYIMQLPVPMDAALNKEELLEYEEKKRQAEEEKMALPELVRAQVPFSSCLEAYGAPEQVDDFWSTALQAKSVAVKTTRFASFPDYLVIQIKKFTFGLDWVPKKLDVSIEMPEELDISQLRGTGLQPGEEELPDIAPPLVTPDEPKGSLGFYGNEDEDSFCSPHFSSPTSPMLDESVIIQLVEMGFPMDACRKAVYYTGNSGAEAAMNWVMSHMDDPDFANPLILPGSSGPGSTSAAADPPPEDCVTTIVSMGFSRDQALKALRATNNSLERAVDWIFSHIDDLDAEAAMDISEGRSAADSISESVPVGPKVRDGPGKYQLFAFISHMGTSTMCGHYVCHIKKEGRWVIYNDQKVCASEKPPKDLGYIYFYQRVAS
Procedure, shortened: as §1

USP54 = USP54 (UniProt Q70EL1)
Procedure, shortened: as §1

USP7 = USP7 (UniProt Q93009)
Chain of USP7 (Q93009 whole entry, looked up): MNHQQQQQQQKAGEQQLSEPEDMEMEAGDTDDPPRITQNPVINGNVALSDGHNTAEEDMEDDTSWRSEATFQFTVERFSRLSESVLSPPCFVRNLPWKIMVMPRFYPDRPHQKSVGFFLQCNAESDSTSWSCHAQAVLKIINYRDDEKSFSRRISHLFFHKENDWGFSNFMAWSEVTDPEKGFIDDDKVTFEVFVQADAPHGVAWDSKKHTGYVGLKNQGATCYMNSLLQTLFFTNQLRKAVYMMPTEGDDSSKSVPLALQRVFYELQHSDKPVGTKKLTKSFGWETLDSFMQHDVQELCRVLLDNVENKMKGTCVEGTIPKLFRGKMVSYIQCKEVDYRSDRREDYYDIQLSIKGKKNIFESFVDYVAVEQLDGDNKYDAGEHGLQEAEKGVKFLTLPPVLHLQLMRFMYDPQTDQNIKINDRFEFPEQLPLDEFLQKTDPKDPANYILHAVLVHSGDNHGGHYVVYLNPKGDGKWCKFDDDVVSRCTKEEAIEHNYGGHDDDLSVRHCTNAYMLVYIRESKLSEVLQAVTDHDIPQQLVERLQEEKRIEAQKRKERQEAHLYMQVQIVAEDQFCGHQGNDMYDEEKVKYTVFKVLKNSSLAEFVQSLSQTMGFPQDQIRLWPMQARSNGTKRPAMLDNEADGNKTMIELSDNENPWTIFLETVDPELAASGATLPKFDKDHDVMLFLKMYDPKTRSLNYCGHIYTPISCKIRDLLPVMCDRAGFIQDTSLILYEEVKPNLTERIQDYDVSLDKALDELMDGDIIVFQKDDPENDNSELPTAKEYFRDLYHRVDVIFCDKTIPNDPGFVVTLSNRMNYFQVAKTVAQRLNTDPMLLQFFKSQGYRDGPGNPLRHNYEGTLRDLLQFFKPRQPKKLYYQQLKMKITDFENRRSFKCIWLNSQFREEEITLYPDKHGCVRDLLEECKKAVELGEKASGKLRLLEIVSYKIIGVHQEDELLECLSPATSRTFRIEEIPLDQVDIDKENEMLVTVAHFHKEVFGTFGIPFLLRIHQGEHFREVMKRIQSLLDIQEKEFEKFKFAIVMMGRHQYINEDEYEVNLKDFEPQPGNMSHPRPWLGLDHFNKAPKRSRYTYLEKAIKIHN
Procedure, shortened: as §1

USP8 = biological target: T5, USP8 (UniProt P40818)
T5 sequence (whole entry): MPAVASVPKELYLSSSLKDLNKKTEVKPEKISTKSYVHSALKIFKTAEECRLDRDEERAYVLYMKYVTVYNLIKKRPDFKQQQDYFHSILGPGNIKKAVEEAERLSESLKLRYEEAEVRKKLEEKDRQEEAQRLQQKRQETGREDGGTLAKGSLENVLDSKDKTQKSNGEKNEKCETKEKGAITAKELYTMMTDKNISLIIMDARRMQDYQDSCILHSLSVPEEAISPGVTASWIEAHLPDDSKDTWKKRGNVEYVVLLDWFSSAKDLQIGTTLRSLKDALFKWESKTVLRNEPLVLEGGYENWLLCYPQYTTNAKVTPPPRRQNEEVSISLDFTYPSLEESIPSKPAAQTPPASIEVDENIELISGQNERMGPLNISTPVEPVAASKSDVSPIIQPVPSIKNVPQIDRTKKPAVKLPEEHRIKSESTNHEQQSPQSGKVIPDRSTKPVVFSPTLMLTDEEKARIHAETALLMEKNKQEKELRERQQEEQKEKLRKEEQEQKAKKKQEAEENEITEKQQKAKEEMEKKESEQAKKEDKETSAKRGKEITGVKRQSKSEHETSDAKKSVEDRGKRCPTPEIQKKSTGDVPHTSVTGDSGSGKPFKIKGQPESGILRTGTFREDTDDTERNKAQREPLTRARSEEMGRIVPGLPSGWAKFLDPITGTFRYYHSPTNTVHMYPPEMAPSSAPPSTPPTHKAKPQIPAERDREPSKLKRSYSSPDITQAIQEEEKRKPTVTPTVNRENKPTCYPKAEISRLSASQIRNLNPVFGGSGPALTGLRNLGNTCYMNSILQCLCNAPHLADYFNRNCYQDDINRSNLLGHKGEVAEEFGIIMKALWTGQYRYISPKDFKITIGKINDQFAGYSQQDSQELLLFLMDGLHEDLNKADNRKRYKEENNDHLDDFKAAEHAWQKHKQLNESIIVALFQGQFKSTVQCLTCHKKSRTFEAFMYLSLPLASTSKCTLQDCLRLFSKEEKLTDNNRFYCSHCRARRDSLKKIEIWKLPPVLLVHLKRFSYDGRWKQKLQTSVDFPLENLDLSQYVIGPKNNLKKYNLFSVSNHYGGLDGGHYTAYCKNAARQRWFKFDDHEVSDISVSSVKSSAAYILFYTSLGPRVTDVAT
Procedure, shortened: as §1

USP9X = USP9X (UniProt Q93008)
Chain of USP9X (Q93008 whole entry): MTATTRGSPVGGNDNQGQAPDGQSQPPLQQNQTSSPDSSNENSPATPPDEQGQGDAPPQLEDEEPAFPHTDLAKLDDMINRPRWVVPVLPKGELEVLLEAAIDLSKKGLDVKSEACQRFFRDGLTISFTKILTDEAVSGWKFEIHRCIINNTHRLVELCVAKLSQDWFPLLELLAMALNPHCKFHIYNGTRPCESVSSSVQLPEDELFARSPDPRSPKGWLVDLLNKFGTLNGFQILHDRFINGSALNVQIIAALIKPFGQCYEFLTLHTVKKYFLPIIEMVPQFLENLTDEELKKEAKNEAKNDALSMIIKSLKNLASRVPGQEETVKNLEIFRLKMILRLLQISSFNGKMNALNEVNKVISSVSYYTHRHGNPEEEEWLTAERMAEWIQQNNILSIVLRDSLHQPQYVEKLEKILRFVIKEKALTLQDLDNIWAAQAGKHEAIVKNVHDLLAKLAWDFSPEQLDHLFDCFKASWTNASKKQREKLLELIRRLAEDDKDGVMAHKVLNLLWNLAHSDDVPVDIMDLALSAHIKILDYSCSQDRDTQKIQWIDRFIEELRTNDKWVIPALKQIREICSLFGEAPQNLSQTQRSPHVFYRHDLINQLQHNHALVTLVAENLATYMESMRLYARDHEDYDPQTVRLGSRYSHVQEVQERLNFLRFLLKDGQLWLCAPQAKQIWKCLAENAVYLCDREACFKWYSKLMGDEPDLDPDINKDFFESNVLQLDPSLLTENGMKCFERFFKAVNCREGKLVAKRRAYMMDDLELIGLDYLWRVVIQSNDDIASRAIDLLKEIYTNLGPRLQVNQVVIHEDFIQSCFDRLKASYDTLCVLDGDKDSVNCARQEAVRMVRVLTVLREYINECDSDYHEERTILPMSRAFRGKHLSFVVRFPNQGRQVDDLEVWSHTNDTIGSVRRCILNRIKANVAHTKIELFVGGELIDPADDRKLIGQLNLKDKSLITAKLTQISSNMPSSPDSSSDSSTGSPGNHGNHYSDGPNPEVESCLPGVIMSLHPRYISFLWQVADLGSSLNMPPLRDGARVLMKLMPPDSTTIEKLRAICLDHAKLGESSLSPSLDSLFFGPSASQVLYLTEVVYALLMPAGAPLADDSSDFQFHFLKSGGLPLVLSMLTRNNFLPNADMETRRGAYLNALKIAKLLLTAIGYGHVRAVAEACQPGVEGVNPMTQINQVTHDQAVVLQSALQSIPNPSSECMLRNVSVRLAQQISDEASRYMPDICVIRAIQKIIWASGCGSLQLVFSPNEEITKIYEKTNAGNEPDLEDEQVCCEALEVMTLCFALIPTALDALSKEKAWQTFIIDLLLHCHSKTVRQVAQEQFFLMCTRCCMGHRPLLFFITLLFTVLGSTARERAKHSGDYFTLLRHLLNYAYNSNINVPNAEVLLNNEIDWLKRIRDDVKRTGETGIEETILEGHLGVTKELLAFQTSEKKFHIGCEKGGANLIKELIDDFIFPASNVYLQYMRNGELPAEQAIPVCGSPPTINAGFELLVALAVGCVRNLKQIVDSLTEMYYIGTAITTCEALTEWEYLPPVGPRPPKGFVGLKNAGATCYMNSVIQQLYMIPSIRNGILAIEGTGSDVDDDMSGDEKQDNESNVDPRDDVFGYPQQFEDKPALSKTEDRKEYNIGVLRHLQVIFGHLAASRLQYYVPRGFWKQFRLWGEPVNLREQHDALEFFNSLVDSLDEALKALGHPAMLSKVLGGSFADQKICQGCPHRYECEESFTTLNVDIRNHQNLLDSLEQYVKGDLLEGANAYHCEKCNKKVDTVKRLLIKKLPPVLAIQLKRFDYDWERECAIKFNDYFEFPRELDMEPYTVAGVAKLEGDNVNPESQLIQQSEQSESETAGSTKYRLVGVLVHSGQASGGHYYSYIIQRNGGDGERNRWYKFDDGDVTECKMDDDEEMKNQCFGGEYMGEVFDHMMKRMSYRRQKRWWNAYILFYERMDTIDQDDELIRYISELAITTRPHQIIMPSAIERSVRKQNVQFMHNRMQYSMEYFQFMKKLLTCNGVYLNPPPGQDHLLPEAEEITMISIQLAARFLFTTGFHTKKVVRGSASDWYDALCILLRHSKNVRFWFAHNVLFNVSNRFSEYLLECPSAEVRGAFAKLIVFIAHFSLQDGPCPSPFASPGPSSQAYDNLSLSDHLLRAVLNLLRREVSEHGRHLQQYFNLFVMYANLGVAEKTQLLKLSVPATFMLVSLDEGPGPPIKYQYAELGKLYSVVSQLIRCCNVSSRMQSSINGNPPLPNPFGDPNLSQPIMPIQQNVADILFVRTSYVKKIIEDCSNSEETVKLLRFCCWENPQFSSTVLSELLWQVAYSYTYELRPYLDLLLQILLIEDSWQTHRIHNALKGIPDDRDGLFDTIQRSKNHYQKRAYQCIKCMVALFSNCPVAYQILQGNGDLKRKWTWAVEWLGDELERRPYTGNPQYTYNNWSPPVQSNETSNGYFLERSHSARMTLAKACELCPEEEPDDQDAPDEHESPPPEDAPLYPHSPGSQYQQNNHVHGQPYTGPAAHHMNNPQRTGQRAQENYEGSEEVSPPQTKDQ
Procedure, shortened: as §1

UniProt O00487 = biological target: UniProt O00487
Chain of UniProt O00487 (O00487 whole entry): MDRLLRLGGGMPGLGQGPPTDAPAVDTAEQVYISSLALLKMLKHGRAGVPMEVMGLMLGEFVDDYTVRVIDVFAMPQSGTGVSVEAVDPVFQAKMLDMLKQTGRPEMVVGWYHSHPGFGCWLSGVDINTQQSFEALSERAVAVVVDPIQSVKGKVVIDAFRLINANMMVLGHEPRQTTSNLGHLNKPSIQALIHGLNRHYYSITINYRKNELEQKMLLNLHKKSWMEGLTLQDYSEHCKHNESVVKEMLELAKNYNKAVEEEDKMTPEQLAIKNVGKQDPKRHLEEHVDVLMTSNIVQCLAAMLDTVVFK
Procedure, shortened: as §1

Measured: log2 ratio of Biotin-Ahx-Ub-VS probe labelling

Cc1cccc(NC(=O)CCl)c1C
inactive: USP42 0.0545 | USP46 -0.22 | USP47 -0.266 | USP48 -0.0682 | USP5 -0.738 | USP54 -0.507 | USP7 -0.293 | USP8 -0.346 | USP9X -0.185 | UniProt O00487 -0.182
